Where “and” joins values, the source holds several entries; their conditions need not be identical. Identical values can stand only once. The whole screen tested about 34,000 compounds, of which about 290 (0.85%) showed an effect of 50% or more. The full list was thinned out, with strong results kept by preference.
Tested on: Plasmodium falciparum
Test: Plasmodium falciparum sporozoite viability assay
Format: functional, organism-based
Parameters: scale not given: in the data most compounds retested in dose-response had high values

Compound | Percent Effect [%] | Percent Effect (10 mM as filed; unlikely as a test dose)
O=C(O)C(F)(F)F.O=C(c1ccncc1F)N1CC2CC1(C(=O)N1CCCC1)C2 | -2.014 | –
O=C(CCc1ccccc1)N1CC(n2cncn2)C1 | 7.531 | –
c1csc(-c2noc(CN3CCCC3Cn3cccn3)n2)c1 (stereo not drawn) | – | -21.92% and -8.385% and -5.28%
CC(Nc1nccc(CCC(F)(F)F)n1)c1nc(-c2ccncc2)no1 (stereo not drawn) | – | -11.17% and -18.73%
Cc1cc(C(=O)N[C@@H]2CCC[C@@H](N3CCOCC3)[C@@H]2O)no1 | 7.233 | –
CC1COCCN1C(=O)COc1cccc(Oc2ccccn2)c1 (stereo not drawn) | – | -6.319% and -6.647% and 2.396%
Cc1ccc(CN2C[C@@H]3COC[C@H](C(=O)N4CCCCO4)[C@@H]3C2)o1.O=C(O)C(F)(F)F | – | -11.42% and -12.39% and -13.97%
Cl.Cl.NCC(=O)N1CCCC(c2ccnc(Nc3cnccn3)n2)C1 (stereo not drawn) | 10.19 | –
CC(O)CN1CCN(C(=O)CCOc2ccccc2F)CC1 (stereo not drawn) | – | 8.088% and -8.879% and -8.774%
CC(C)(C)n1ncc2c1CCCC2NCc1ccc2c(c1)OCCO2 (stereo not drawn) | – | 101% and 99.54%
c1ccc2nc(N3CCOC(Cn4cccn4)C3)cnc2c1 (stereo not drawn) | 7.131 | –
Cn1cnnc1C1CCN(C(=O)CCCOc2ccccc2F)CC1 | – | 83.01% and 69.05% and 60.83%
c1ccc(-c2nnc(N3CCCC4(CCOC4)C3)s2)cc1 (stereo not drawn) | – | 67.59% and 93.8% and 88.49%
CC(C)(C)n1ncc2c1CCCC2NCc1cccc(C(N)=O)c1 (stereo not drawn) | – | -6.583% and -14.2%
CCOc1ncccc1NC(=O)Nc1c(C)nn(C(C)C)c1C | 2.999 | –
COc1ccc(OCCc2cc(C3CNCCO3)nn2C)cc1 (stereo not drawn) | 0.06458 | –
NC(=O)CN1CCCC(c2ccnc(Nc3ncccn3)c2)C1 (stereo not drawn) | – | 24.34% and 12.28% and 9.246%
CC(CNC(=O)c1cc(N2CCNC2=O)ccc1F)c1ccccc1 (stereo not drawn) | – | 35.08% and 63.14%
COc1ccc(C(CO)NC(=O)Nc2cccc(C(C)=O)c2)cc1 (stereo not drawn) | – | 15.43% and 22.65%
Cl.Cn1ncc2c1CCCC2NCc1cccc(F)c1 (stereo not drawn) | -6.761 | –
Cc1ccnc(NC(=O)c2[nH]nc(C(C)C)c2Br)c1 | – | 109% and 104.4% and 105.9%
CC(C)[C@H](NS(C)(=O)=O)C(=O)NCc1cc(-c2ccccc2)n[nH]1 | -6.181 | –

Compound | Percent Effect [%] | Percent Effect (10 mM as filed; unlikely as a test dose)
COCc1noc(-c2ccc(N3CCCCC3COC)nc2)n1 (stereo not drawn) | – | 46.38% and 65.96% and 53.91%
CN(Cc1nnc(-c2ccco2)o1)Cc1nc2c(s1)CCCC2 | – | -11.23% and -0.3712% and 0.4353%
Cc1cnccc1CN1Cc2ccccc2O[C@]2(CC[C@H](CO)CC2)C1 | 13.72 | –
CN1CCCC1c1ccc(C(=O)N2CCc3ccccc3C2)s1 (stereo not drawn) | – | 96.19% and 93.66% and 95.32%
COc1cc(CNCc2ccnc(N3CCCCC3)c2)cc(OC)c1 | 3.028 | –
Cc1ccc2c(c1)CN(C(=O)c1cnc(C)cn1)C(CN(C)C)CO2.Cl (stereo not drawn) | -2.552 | –
Cc1nc(C)c(COc2ccc(S(=O)(=O)N(C)C)cc2)s1 | – | 5.36% and 0% and 2.114%
CC(C)C(NC(=O)Nc1ccccn1)c1cccs1 (stereo not drawn) | 14.64 | –
CN1CCN(Cc2ccc(-c3ccc(C(N)=O)cc3)nc2)CC1 | – | -29.68% and -21.28%
Cn1nc(C2CNCCO2)cc1CCOc1ccc(C(F)(F)F)cc1 (stereo not drawn) | 8.847 | –
COc1ccncc1NC(=O)c1[nH]nc(C(C)C)c1Br | – | 41.3% and 28.4%
CCn1cc(NC(=O)NCC(c2cccc(OC)c2)N(C)C)cn1 (stereo not drawn) | – | 18.25% and 14.26% and 26.58%
CC(=O)Nc1ncc(S(=O)(=O)Nc2cccc(F)c2)s1 | – | -17.58% and -16.77%
CC(Cn1cccn1)NC(=O)NCCc1cccs1 (stereo not drawn) | -5.389 | –
CC(C)c1n[nH]c(C2CN(C(=O)c3cc(C4CC4)on3)CCO2)n1 (stereo not drawn) | -9.758 | –
CCNC(=O)NCCc1csc(N2CCCC2)n1 | -15.2 | –
CN(C)c1ccc(C(=O)N2CCN(CC(O)C(C)(C)C)CC2)nn1 (stereo not drawn) | -6.949 | –
Cc1nn(C)c(N2CCOCC2)c1CNCc1ccc(N(C)C)nc1 | – | 6.683% and 14.39% and 13.71%
NC(=O)c1cc(C2CCCN(CCOCC3CC3)C2)n[nH]1 (stereo not drawn) | -0.5536 | –
c1cc(-c2cn[nH]c2)ncc1CN1CCCCC1 | – | -7.187% and -9.51%
Cl.OC1(c2ccc(F)cc2)CCN(Cc2ccccc2N2CCCC2)CC1 | 10.2 | –
CC/N=c1\nc(NCC)nc2n1C(O)(Nc1ccc(C)cc1C)CS2 (stereo not drawn) | – | 76.89% and 79.52%

Compound | Percent Effect [%] | Percent Effect (10 mM as filed; unlikely as a test dose)
CC(=O)N1CCCC(Cc2cncc(Br)c2)C1 (stereo not drawn) | 6.529 | –
CC(C)Cc1nc(CO)n(-c2ccc3c(c2)OCCO3)n1 | – | 46.72% and 37.75%
CC(=O)N1N=C(c2cccs2)OC1C(=O)Nc1ccc(C)cc1 (stereo not drawn) | -16.37 | –
CN(CCc1ccccn1)C(=O)c1cnn(-c2ccccc2F)c1N | -5.321 | –
Cc1ccc(CN2Cc3nccn3CC(Cn3cccn3)C2)s1.O=C(O)C(F)(F)F (stereo not drawn) | 14.89 | –
Cc1ccc(-c2cccc(CC3(C(=O)O)CCOCC3)c2)c(C)c1 | -5.038 | –
CC(C)c1nccn1-c1cncc(C2CCCN(C3CCCC3)C2)n1 (stereo not drawn) | -6.527 | –
CC(C)NC(=O)C1CN(C(=O)Nc2ccc(F)cc2)CC12CCOCC2 (stereo not drawn) | -6.778 | –
O[C@H]1CN(CCCOc2ccccc2F)CC[C@@]12CCCO2 | 14 | –
CCc1nn(C)c(Cl)c1CN(CCOC)Cc1cnn(C)c1 | -2.336 | –
O=C(c1cccnc1)N1Cc2ccccc2OCC1Cn1ccnc1 (stereo not drawn) | -1.384 | –
Clc1cc(CN2CCCCC2Cn2cncn2)c2ncccc2c1 (stereo not drawn) | -10.63 | –
Cc1cccc(NC(=O)c2nn(C3CCS(=O)(=O)C3)c3c2CCCC3)n1 (stereo not drawn) | – | 27.72% and 25.15%
Cc1ccc(C2(C(=O)NCCCn3cccn3)CCOCC2)cc1 | – | -25.15% and -19.39%
O=C(NCCc1ccccc1)N1CCCCC1C1OCCO1 (stereo not drawn) | – | -48% and -64.36%
O=C1[C@H]2CN(S(=O)(=O)C3CC3)C[C@H]2CN1CC1CC1 | 4.506 | –
Cc1ccc(S(=O)(=O)N2CCN(Cc3ccncc3)CC2)c(Cl)c1 | -1.432 | –
CC(C)(C)n1ncc2c(=O)n(CC(=O)NCc3ccccc3Cl)cnc21 | – | 89.9% and 78.88%
CC1CCCN(C(=O)C2CCN(c3snc4ccccc34)CC2)C1 (stereo not drawn) | 6.864 | –
CC(C)(C)n1ncc2c1CCCC2NCc1cccc2c1OCO2 (stereo not drawn) | – | 74.58% and 37.95% and 70.91%
CC(C)Oc1ccc2c(NC(=O)[C@H](C)O)nn(CC(F)(F)F)c2c1 | – | -22.23% and -11.46%
CCN(CC)CCCNc1nc(C)nc2c1CCN(C)C2.O=C(O)CC(O)(CC(=O)O)C(=O)O | 7.039 | –

Compound | Percent Effect [%] | Percent Effect (10 mM as filed; unlikely as a test dose)
CNCC(=O)N1CCCC(c2ccnc(Nc3cnccn3)n2)C1 (stereo not drawn) | -8.636 | –
N#Cc1c(N)nc2c(c1C1CCOC1)CCc1cc(O)ccc1-2 (stereo not drawn) | 4.476 | –
Cl.c1cnc(N2CCCC(NCc3cccc4c3OCCO4)C2)nc1 (stereo not drawn) | -3.04 | –
COCc1noc(-c2ccc(N3CCC[C@H]3CO)nc2)n1 | – | 100.4% and 89.16% and 80.89%
COc1cccc(O[C@H]2CCN(c3nc(C)cc(C)n3)CC[C@@H]2O)c1 | 11.61 | –
CNC(=O)CCC(=O)N1CCOC(c2ccc3cc(OC)ccc3c2)C1 (stereo not drawn) | – | 98.94% and 98.67% and 101%
CCCNC(=O)c1cc(C2CCCN(Cc3ccccn3)C2)no1 (stereo not drawn) | 2.586 | –
Cc1cc(NC(=O)CN(C)C2CCCN(c3cccnn3)C2)on1 (stereo not drawn) | 6.872 | –
CCC1c2ccsc2CCN1C(=O)NCc1ccc(C)nc1 (stereo not drawn) | 6.154 | –
O=C(c1cn(-c2cccc(Cl)c2F)nn1)N1CCCSCC1 | – | -42.82% and -45.17%
COCc1nc(CNC2CCCc3c2cnn3C(C)(C)C)cs1 (stereo not drawn) | – | 80.27% and 81.73%
CC(=O)N(Cc1ncc(C)o1)C1CCN(Cc2csc(C)n2)C1 (stereo not drawn) | 8.537 | –
Cc1cccc(CN2CCCCC2c2n[nH]cc2-c2cc(C)no2)c1.Cl (stereo not drawn) | – | -21.49% and -8.887% and 2.992%
CCc1nc(-c2cccc(C(=O)O)c2)no1 | 7.751 | –
O=C1NCCN2CCN(C(=O)Nc3ccc(-c4ccccc4)cc3)CC12 (stereo not drawn) | – | -23.97% and -24.61%
OC1CCN(c2ccccc2NCc2nc(-c3cccs3)no2)CC1 | – | 22.91% and 47.25% and 30.27%
Cn1ncc2ccc(C3CCCN(C(=O)Cc4cccs4)C3)nc21 (stereo not drawn) | 10.94 | –
Cn1cnc2c1CCN(Cc1csc(-c3ccccc3F)n1)C2 | – | 76.94% and 88.44% and 75.64%
O=C(O)[C@@H]1CN(C(=O)CC2CCCC2)C[C@H]1c1ccc(F)cc1 | 4.737 | –
O=C(CCc1ccc2c(c1)OCO2)N1CCCC(n2cccn2)C1 (stereo not drawn) | – | -3.407% and -9.243% and -9.365%
C[C@]1(O)CN(CCO)CC[C@@H]1Oc1cccc(F)c1 | 17.57 | –
Cc1cncc(NC(=O)c2ccc(CN3CCCC(C(N)=O)C3)cc2)c1 (stereo not drawn) | – | -5.227% and 10.36%

Reference: ChEMBL document CHEMBL3988442, “University of Dundee, Small-Polar-MMV Screening Library” (2021)
